# Source: PubChem BioAssay (several laboratories)
# Compounds with a hit are over-represented: about 4.6% of the library has one in this group of screens.
# FAS TE block: blocks the thioesterase domain of human fatty acid synthase; recombinant FAS-TE, OMFH fluorogenic substrate, fluorescence endpoint; inhibition, % at 15 µM; 360,000 tested, 0.67% active; AID 602261;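 active means compounds whose normalised, plate-corrected inhibition of enzyme fluorescence in the single-dose primary screen is 50% or more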;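 further: 0% = DMSO with enzyme and 100% = substrate without enzyme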
# ADAM10 inh: ADAM10 inhibition, QFRET primary screen | AID 720582 | recombinant ADAM10, EDANS/DABCYL FRET peptide cleavage, 3 h | O14672 | inhibition, % at 7 µM | 370,000 tested, 0.62% active;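 active means inhibition above a per-campaign cutoff equal to the mean of compounds falling between control-based bounds plus 3 SD, cut at about 20% in these data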;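 further: 0% = DMSO wells while the 100% control is not disclosed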
# Target sequence (O14672 214-748 limits assumed): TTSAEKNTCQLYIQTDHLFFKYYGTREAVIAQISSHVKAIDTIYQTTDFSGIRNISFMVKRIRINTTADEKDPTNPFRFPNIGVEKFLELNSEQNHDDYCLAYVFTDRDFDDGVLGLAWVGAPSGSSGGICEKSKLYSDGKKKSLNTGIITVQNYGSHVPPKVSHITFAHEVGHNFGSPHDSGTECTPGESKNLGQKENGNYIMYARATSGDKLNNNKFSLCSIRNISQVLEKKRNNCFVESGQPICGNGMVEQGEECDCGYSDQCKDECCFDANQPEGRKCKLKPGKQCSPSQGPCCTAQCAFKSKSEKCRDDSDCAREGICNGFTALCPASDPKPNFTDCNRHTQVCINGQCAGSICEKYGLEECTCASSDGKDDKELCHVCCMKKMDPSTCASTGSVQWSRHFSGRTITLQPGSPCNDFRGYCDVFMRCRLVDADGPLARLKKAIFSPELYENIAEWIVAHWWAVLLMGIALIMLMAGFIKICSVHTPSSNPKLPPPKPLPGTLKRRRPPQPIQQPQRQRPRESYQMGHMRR
# NR3A LBD binder: modulates the human NR3A ligand-binding domain; Tm shift relative to glycine control, % at 25 µM; AID 1259313; 340,000 tested, 2.5% active; NR3A LBD differential scanning fluorimetry, Tm shift; 0% = protein alone, 100% = glycine-bound protein;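 active means melting temperature shift of at least 10% of the positive control shift, at one fixed dose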
# KLK7 zymogen act: activates the human kallikrein-7 zymogen; 370,000 tested, 0.9% active; purified proKLK7, EDANS-DABCYL substrate fluorescence; 100% is mature enzyme control, 0% vehicle; activation, % at 7 µM; P49862;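 active means activation above the mean of all tested compounds plus 3 SD, computed per campaign excluding outliers beyond control limits, cut at about 13% in these data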
# ADAM17 inh: inhibitors of human ADAM17. P78536. recombinant ADAM17, EDANS/DABCYL FRET peptide cleavage. inhibition, % at 6.95 µM. 370,000 tested, 0.83% active. AID 720648;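 active means inhibition above the mean of compounds lying between control limits plus 3 SD, set per campaign, cut at about 8.5% in these data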;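 further: 0% = DMSO-only wells as the low control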
# Starred values were filed as active, the others as inactive; i = inactive; / = not tested or not shown.
SMILES,FAS TE block,ADAM10 inh,NR3A LBD binder,KLK7 zymogen act,ADAM17 inh
Oc1ccc(/C=C/c2ccc3cccc(O)c3n2)cc1Br,15.3,10.9,29.8*,-5.8,6.9
O=C(Nc1cc(-c2ccccc2)[nH]n1)c1ccc(Cl)cc1,3.6,11.6,18.5*,-0.1,-1.9
O=C(O)C(c1ccccc1)N1C(=O)/C(=C\c2ccc(-c3ccccc3Cl)o2)SC1=S (stereo unspecified),40.0,-0.7,31.1*,0.2,-1.0
COc1ccc2cc(C(=O)Nc3ccccc3)sc(=O)c2c1OC,-6.0,-0.2,21.9*,0.6,-3.0
O=C(CSc1ncn(-c2ccccc2)n1)Nc1nc2ccccc2s1,15.6,11.8,21.9*,0.5,2.3
N#C/C(C(=O)Nc1ccc(Cl)cc1)=C(/S)Nc1ccccc1,7.6,9.7,32.5*,-3.1,1.1
N/C(=N\OC(=O)c1cccc(Br)c1)c1ccc(Br)cc1,8.0,-0.3,23.1*,0.1,-3.6
CC(C)C[C@H](NC1(C(=O)NC2CCCCC2)CCN(C(=O)OC(C)(C)C)CC1)C(=O)NCCc1c[nH]c2ccccc12,/,4.5,/,/,3.2
COc1ccc(C(=O)OCC(=O)NC(=O)NCc2ccccc2)cc1[N+](=O)[O-],26.0,2.9,0.4,0.2,0.8
Oc1ccc(-c2cnc3ccccc3n2)cc1,-2.7,1.9,37.2*,0.6,1.1
COc1ccc(NC(=O)Nc2cccc3c2O[C@H](CN(C)S(=O)(=O)c2cn(C)cn2)[C@@H](C)CN([C@H](C)CO)C3=O)cc1,-3.0,0.4,15.5*,-0.7,-1.1
CCOC(=O)Cc1csc(NC(=O)NC2(C(F)(F)F)Oc3cc(Cl)c(Cl)cc3O2)n1,10.7,-3.5,10.7*,-0.3,-1.4
COc1ccc(C)cc1NC(=O)C(C)N(c1ccc(C)cc1)S(C)(=O)=O (stereo unspecified),10.3,-0.2,-3.0,0.0,-1.7
CCOc1ccc(-c2[nH]ncc2-c2ccccc2)c(O)c1,-56.6,5.6,-1.4,-1.1,1.3
CN(Cc1ccccc1)C(=O)c1[nH]cnc1C(=O)NCc1ccc(CNC(=O)OC(C)(C)C)cc1,10.3,5.2,-1.3,0.0,1.3
CCCC1S/C(=N/N=C/c2ccc(OC)cc2)N(Cc2ccc(OC)cc2)C1=O (stereo unspecified),25.2,2.9,1.0,0.2,4.4
Cc1cccc(C)c1-n1nnnc1C1c2ccccc2OCC(=O)N1Cc1ccc(F)cc1 (stereo unspecified),/,0.7,/,-0.9,0.8
COc1ccc(Nc2ncnc3ccccc23)cc1,-4.7,-8.6,-7.0,0.5,-6.6
CCOC(=O)N1CCN(C(=O)C2CCCN(S(=O)(=O)c3ccc(OCC)cc3)C2)CC1 (stereo unspecified),-3.7,-4.9,13.4*,0.8,-2.0
O=C(Nc1ccc2c(c1)OCO2)N1CCN(c2ccccc2Cl)CC1,4.9,-5.3,27.4*,0.5,-3.3
COc1ccc(-c2ccc(-c3noc(-c4ccc(OC)c(OC)c4)n3)c(OC)n2)cc1,/,-12.9,/,-1.6,-5.2
COc1ccc(CCNC(=O)c2cc3c(=O)n4cccc(C)c4nc3n(CCCN3CCOCC3)c2=N)cc1,-2.5,-251.4,1.2,0.1,-84.3
CNC(=O)CN1C(=O)c2cccc3cccc1c23,-2.9,-83.6,0.9,3.0,-27.0
COc1ccc(C2/C=C\CC(NC(=O)OCC3c4ccccc4-c4ccccc43)CC(=O)N2Cc2ccccc2F)cc1 (stereo unspecified),17.4,/,14.0*,/,/
CC(=O)NN1C(=O)/C(=C\c2ccc(O)cc2)SC1=S,-4.9,1.6,0.2,-0.2,-0.9
SMILES,FAS TE block,ADAM10 inh,NR3A LBD binder,KLK7 zymogen act,ADAM17 inh
COc1ccc(N2CCN(CCCNC(=O)Cn3c(=O)c4cccn4c4c(C)ccnc43)CC2)cc1,/,9.1,/,/,-2.4
Nc1nnc(-c2cn(-c3ccccc3)nc2-c2ccc(Cl)cc2)o1,1.1,-2.7,24.9*,-0.7,-2.9
CC(=O)N1CCN(C(=O)c2ccc(NS(=O)(=O)c3cc(C)ccc3C)cc2)CC1,-4.1,-6.9,-3.1,0.0,2.5
C[C@@H]1CN([C@@H](C)CO)C(=O)c2cc(NC(=O)c3ccccc3)ccc2O[C@@H](C)CCCCO[C@@H]1CN(C)S(=O)(=O)c1ccc(F)cc1,20.4,1.5,/,-0.2,3.9
Cc1cccc(NC(=O)CSc2nsc(SCC(=O)Nc3cccc(C)c3)c2C#N)c1,31.3,0.1,14.2*,0.2,-6.5
O=C(OC12CCCN(C1)/C(=C/c1ccncc1)C2)C1CCCCC1 (stereo unspecified),/,0.5,/,1.1,1.6
CCOc1ccc2nc(NC(=O)CSc3ccc(Cl)cc3)sc2c1,24.3,-7.1,10.2*,-0.9,0.5
C[C@H](CO)N1C[C@H](C)[C@@H](CN(C)C(=O)Nc2ccc(C(C)(C)C)cc2)OCc2cn(nn2)CCCC1=O,/,6.2,/,-0.4,-3.5
CCC(C)C1/C=C\CC(NC(=O)OCC2c3ccccc3-c3ccccc32)CC(=O)N1Cc1ccccc1 (stereo unspecified),17.0,/,1.0,/,/
COC(=O)NNC(=O)COc1ccc2ccccc2c1Br,-9.4,9.0,-0.6,-0.7,0.5
COc1cc(OC)c2ccc(=O)oc2c1C(CCN1CCCC1)c1ccc2c(c1)OCO2 (stereo unspecified),43.0,-12.4,-0.5,-0.6,-0.2
O=c1c2ccccc2oc2cc(Br)ccc12,8.0,-9.8,12.6*,-0.2,-6.6
CC(NC(=S)NC(=O)c1cccs1)c1ccccc1 (stereo unspecified),14.2,7.4,0.6,-0.1,0.7
CC(C)CC#Cc1ccc2c(c1)O[C@H](CN(C)C(=O)Nc1ccccc1)[C@@H](C)CN([C@H](C)CO)S2(=O)=O,-1.9,2.0,/,-0.4,2.4
CCOC(=O)N[C@H](C(=O)N1CCC[C@H]1C(=O)NC1CCCC1)c1ccccc1,/,4.7,/,0.1,1.6
CC(C)Cc1csc(NC(=O)c2ccccc2Cl)c1C(=O)O,-1.0,3.0,11.6*,-0.1,1.9
O=S1(=O)c2ccc(Br)cc2OC[C@@H](Cc2ccccc2)N1Cc1cn(CC2CCCCC2)nn1,/,4.6,/,-0.4,4.3
CC(C)c1ccc(-c2cc(C(=O)N3N=C(C(F)F)CC3(O)C(F)F)c3ccccc3n2)cc1 (stereo unspecified),38.4,-26.5,34.7*,-8.7,-3.6
CC1(C)C2CCC1(C)C(OC(=O)C[n+]1ccccc1)C2 (stereo unspecified),-2.6,-3.1,0.1,0.7,-4.4
O=C1NC(=O)C(Cc2ccccc2)(c2ccccc2)N1 (stereo unspecified),-7.4,-19.2,-2.6,0.3,5.8
COC(=O)CCC1(C(N)=O)CCC(=O)c2ccccc21 (stereo unspecified),-5.6,-5.2,12.6*,0.1,-4.6
Cc1ccc(NC(=O)CSc2nc3nc(C)c(Br)cc3[nH]2)cc1F,-5.1,-2.0,13.9*,0.6,0.0
COc1ccc(OC)c2c(C)c(C)[nH]c12,-2.0,-3.3,10.3*,0.7,-1.9
COCc1nnc(NC(=O)c2ccc(NC(C)=O)cc2)s1,-6.6,4.0,23.7*,-0.1,4.1
CN(C)CCCNC(=O)C[C@@H]1CC[C@@H]2[C@H](COc3ccc(NC(=O)c4cccc(F)c4)cc3C(=O)N2C)O1,/,-2.8,/,-0.3,-1.6
CCCCOC(=O)c1c(C)oc2ccc(NS(=O)(=O)c3ccc4c5c(cccc35)C(=O)N4)cc12,48.8,-2.9,15.2*,2.2,0.1
